# Assay outcomes as filed in PubChem BioAssay.
# RGS8-Gao reg = modulates binding of RGS8 to human Galphao; P09471; response (percent of control binding), % at 10 µM; actives 0.34% (n = 220,000); multiplexed bead flow cytometry; actives lie on both sides; AID 1423; in the data active means response below about 60% or above about 140%; inactive means in between;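 further: Galphao activated as the GDP aluminium fluoride complex binding bead-coupled RGS8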
# Target sequence (P09471 whole entry, looked up): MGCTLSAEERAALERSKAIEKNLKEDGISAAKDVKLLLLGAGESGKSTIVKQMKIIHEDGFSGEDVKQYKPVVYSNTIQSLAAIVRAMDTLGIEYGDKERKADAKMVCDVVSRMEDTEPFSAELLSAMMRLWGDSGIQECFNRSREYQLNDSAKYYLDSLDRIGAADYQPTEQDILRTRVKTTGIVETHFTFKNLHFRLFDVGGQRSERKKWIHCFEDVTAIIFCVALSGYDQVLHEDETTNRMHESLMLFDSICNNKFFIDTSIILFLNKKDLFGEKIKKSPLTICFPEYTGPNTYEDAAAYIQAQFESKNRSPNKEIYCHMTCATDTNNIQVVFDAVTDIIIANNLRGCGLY
# Avidin bead fluor = compound fluoresces at 488/530 nm on avidin beads | compound fluorescence 488/530 nm, flow cytometry; stronger effect = higher value | fluorescence (KMESF) at 10 µM | actives 0.38% (n = 220,000) | AID 1775; in the data active means fluorescence above about 47
# RGS7-Gao reg = regulators of human RGS7-Galphao interaction | actives 0.35% (n = 220,000) | Multiplexed bead flow cytometry, RGS7-Galphao binding; actives lie on both sides | P09471 | binding response (% of control), % at 10 µM; in the data active means binding response below about 49% or above about 150%; inconclusive means no clear call, values can overlap the other calls; inactive means in between;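 further: fluorescent Galphao held in activated GDP-AlF4 state binding bead-coupled RGS7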
# RGS4-Gao reg = modulates binding of RGS4 to human Galphao; actives 0.33% (n = 220,000); binding response (% of control), % at 10 µM; Multiplexed bead flow cytometry; actives lie on both sides; P09471; in the data active means binding response below about 49% or above about 150%; inactive means in between;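 further: fluorescent Galphao activated with aluminum fluoride binding bead-coupled RGS4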
# GSH fluor = GSH bead compound fluorescence profile | GSH beads flow cytometry, compound fluorescence 488/530 nm; stronger effect = higher value | actives 0.25% (n = 190,000) | AID 1776 | fluorescence (KMESF) at 10 µM; in the data active means fluorescence above about 89;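 further: glutathione beads carrying GST-tagged Bcl family fusion proteins plus one bare bead set; values are compound well signal with DMSO vehicle wells as background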
# RGS16-Gao HTS = modulates binding between human RGS16 and Galphao; O15492+P09471; bead-based flow cytometry RGS16-Galphao binding, fluorescence; actives lie on both sides; binding response (% of control), % at 10 µM; actives 0.38% (n = 220,000);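 further: Galphao activated by GDP with aluminum fluoride before binding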
# Target sequence (O15492 whole entry, looked up): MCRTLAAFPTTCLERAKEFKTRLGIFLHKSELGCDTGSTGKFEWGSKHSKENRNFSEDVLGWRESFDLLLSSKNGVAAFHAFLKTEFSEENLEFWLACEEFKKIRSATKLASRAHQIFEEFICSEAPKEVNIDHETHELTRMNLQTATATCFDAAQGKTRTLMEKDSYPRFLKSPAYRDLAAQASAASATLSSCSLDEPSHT
# Target sequence (P09471 whole entry, looked up): as the sequence (P09471 whole entry, looked up) above
# RGS-Gao = RGS4-Galphao interaction regulator (human); shares compounds with RGS16-Gao HTS; multiplexed bead flow cytometry, RGS–Galpha-o binding; RGS4–Galpha-o binding response, % at 10 µM; actives 99% (n = 1,600); AID 1504;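 further: fluorescently labeled Galpha-o bound to GDP with aluminium fluoride binding biotinylated RGS beads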
# Avidin counter = counter-screen: compounds disrupting biotin binding to avidin beads; shares compounds with RGS16-Gao HTS; streptavidin beads, fluorescein-biotin binding, flow cytometry; inhibition, % at 10 µM; 1,700 tested, under 10 active;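 active means inhibition above 50%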;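 further: median green fluorescence of gated singlet beads compared with DMSO control wells; 0% = DMSO wells and 100% = complete loss of bead fluorescence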
# RGS8-Gao single = confirmation of regulators of human RGS8-Galphao interaction. bead-based flow cytometry RGS8-Galphao binding, fluorescence; actives lie on both sides. shares compounds with RGS16-Gao HTS. actives 3% (n = 1,700). binding response (% of control), % at 10 µM. AID 1836; in the data active means binding response below about 72% or above about 130%; inactive means in between;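 further: Galphao activated as GDP AlF4 complex before binding bead RGS8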
# RGS7-Gao single = confirmation of regulators of human RGS7-Galphao interaction; bead-based flow cytometry RGS7-Galphao binding; actives lie on both sides; response (percent of control binding), % at 10 µM; actives 7.8% (n = 1,700); shares compounds with RGS16-Gao HTS; in the data active means response below about 75% or above about 130%; inactive means in between;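 further: fluorescent Galphao activated with GDP and aluminum fluoride binding bead-coupled RGS7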
# RGS16-Gao single = RGS16-Galphao interaction regulation, single point confirmation; response (% of control binding), % at 10 µM; bead-based flow cytometry, RGS16-Galphao binding; actives lie on both sides; actives 4% (n = 1,700); shares compounds with RGS16-Gao HTS; in the data active means response below about 74% or above about 130%; inactive means in between;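 further: Galphao activated as the GDP aluminium fluoride complex binding bead-coupled RGS16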
# RGS4-Gao single = confirmation of regulators of human RGS4-Galphao interaction. actives 4% (n = 1,700). shares compounds with RGS16-Gao HTS. binding response (% of control), % at 10 µM. RGS4-Galphao binding, multiplexed bead flow cytometry; actives lie on both sides; in the data active means binding response below about 74% or above about 130%; inactive means in between
# RGS19-Gao single = confirmation of regulators of human RGS19-Galphao interaction; bead-based flow cytometry RGS19-Galphao binding; actives lie on both sides; actives 5% (n = 1,700); shares compounds with RGS16-Gao HTS; response (percent of control binding), % at 10 µM; in the data active means response below about 50% or above about 160%; inactive means in between;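 further: 100% = no compound control and 0% = blank background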
# Starred values were filed as active, the others as inactive; i = inactive; ? = inconclusive; . = not tested or not shown; + = active, no number; [ ] = another dose, or the depositor's remark. Hits are enriched below; roughly 1.2% of the tested compounds scored in any of these assays. Unless noted, how the calls were made is not given here.
SMILES,RGS8-Gao reg,Avidin bead fluor,RGS7-Gao reg,RGS4-Gao reg,GSH fluor,RGS16-Gao HTS,Avidin counter,RGS8-Gao single,RGS7-Gao single,RGS16-Gao single,RGS4-Gao single,RGS19-Gao single,others
Cc1nnc(SCC(=O)NC2CCCCC2C)s1 (stereo not drawn),102.1,13,101.7,100.8,11,101.8,.,.,.,.,.,.,
Cc1cccc(C)c1OCCN1C(=O)NC(C)(c2ccccc2)C1=O (stereo not drawn),109.0,6,105.3,110.5,12,103.6,.,.,.,.,.,.,
NS(=O)(=O)c1cccc(NC(=O)Cc2ccc(Cl)c(Cl)c2)c1,148.1*[activator],12,167.1*[activator],156.2*[activator],14,150.5,0.9,100.7,97.3,101.0,100.1,87.5,
CCOc1ccc(-c2nnc(-c3ccccc3)o2)cc1,99.2,5,94.5,95.6,16,94.7,.,.,.,.,.,.,
Cc1cc(C)n(-c2nc3ccccc3c(=O)n2OCC(=O)N(C)C)n1,100.7,33,102.9,102.5,14,99.2,.,.,.,.,.,.,
CC(C)Nc1ccc(C(CC(N)=O)NC(=O)Cc2ccc(Cl)cc2)cc1[N+](=O)[O-] (stereo not drawn),92.3,6,?,85.2,.,85.7,.,.,.,.,.,.,
O=C(Cc1csc(N2CCOCC2)n1)N/N=C/c1ccc(O)c(O)c1O,57.2*,5,?,66.2,12,49.0,i,72.0*,68.4*,69.8*,79.1,36.8*,RGS-Gao=66.2*
CCOP(=O)(OCC)C(C)(C)NC(=O)c1cc([N+](=O)[O-])cc([N+](=O)[O-])c1,.,.,.,.,50,.,-1.0,103.8,105.4,104.5,103.0,92.4,
CCN1CCN(C(=O)CCc2nnc(CCCCc3ccccc3)o2)[C@@H](C)C1=O,100.1,11,97.0,101.7,15,104.9,.,.,.,.,.,.,
Cc1nn(CC(=O)N2CCc3ccccc3C2)c(C)c1[N+](=O)[O-],100.1,11,97.5,98.7,10,105.6,.,.,.,.,.,.,
Cc1cc(O)ccc1N=Cc1c(C(F)(F)F)[nH][nH]c1=O,98.3,9,99.6,102.0,14,102.1,.,.,.,.,.,.,
Cc1nnc(SCCN2CCOCC2)c2nn(-c3ccccc3F)c(C)c12,120.7,13,108.6,110.5,3,180.4*[activator],0.0,110.3,110.7,113.1,109.1,112.1,RGS-Gao=110.5*
Cc1cc(C)n(-c2nc3ccccc3c(=O)n2OCC(=O)Nc2c(C)cccc2C)n1,173.7*[activator],6,133.7,148.8,33,i,4.2,126.6*[activator],276.1*[activator],209.8*[activator],210.2*[activator],246.5*[activator],RGS-Gao=148.8*
Cc1cc(NC(=O)CSc2nnc(-c3ccco3)o2)no1,102.1,.,95.6,100.2,44,.,3.5,94.6,80.3,89.5,86.0,71.1,
CCOC(=O)C1CCCN(C(=O)/C=C/c2cc(OC)c(OC)c(OC)c2)C1 (stereo not drawn),91.8,114*,170.1*[activator],102.7,17,102.8,1.4,102.3,97.9,97.4,98.9,90.0,RGS-Gao=102.7*
Cc1ccc(S(=O)(=O)NCCc2nnc3ccc(SCC(=O)Nc4nc(C)cs4)nn23)cc1,100.7,4,99.2,102.2,8,102.0,.,.,.,.,.,.,
Cc1nnc(Cl)c2nn(-c3ccccc3F)c(C)c12,101.2,4,103.1,102.5,8,105.3,.,.,.,.,.,.,
CC(C)c1ccc(C(N)=S)cc1,100.5,25,97.5,100.6,16,102.2,.,.,.,.,.,.,
CCCn1c(SCC(=O)N2CCCC2)nc2c1c(=O)n(C)c(=O)n2C,93.3,77*,187.5*[activator],156.5*[activator],9,107.2,-0.6,100.0,95.5,96.6,96.8,96.7,
Cc1ccc(CNC(=O)COC(=O)c2cnc(C)cn2)cc1,103.8,9,?,102.4,16,101.7,.,.,.,.,.,.,
Cc1c(Cl)cccc1NC(=S)NC(=O)CCN1C(=O)c2ccccc2C1=O,61.7,0,47.1*,48.7*,5,61.1,-0.5,108.2,104.1,111.1,105.7,105.6,
Cn1c(N2CCCC2)nc2c1c(=O)n(Cc1ccc(Cl)cc1)c(=O)n2C,.,.,.,.,44,.,1.6,99.8,98.3,101.3,102.6,99.0,
O=C(/C=C/c1ccccc1)NNC(=O)C1CC1,.,.,.,.,41,.,0.3,95.2,98.3,93.0,94.1,107.5,
COc1ccc(-c2nnc(SCC(=O)Nc3cc(F)ccc3C)o2)cc1,99.8,116*,184.6*[activator],120.1,22,110.3,.,.,.,.,.,.,RGS-Gao=120.1*
O=C(CCCN1C(=O)c2cccc3cccc(c23)C1=O)NC1CCS(=O)(=O)C1 (stereo not drawn),100.7,24,101.2,98.8,60,102.2,.,.,.,.,.,.,
SMILES,RGS8-Gao reg,Avidin bead fluor,RGS7-Gao reg,RGS4-Gao reg,GSH fluor,RGS16-Gao HTS,Avidin counter,RGS8-Gao single,RGS7-Gao single,RGS16-Gao single,RGS4-Gao single,RGS19-Gao single,others
COC(=O)c1ccccc1NC(=S)N(Cc1ccc2c(c1)OCO2)Cc1cc2cc(C)ccc2[nH]c1=O,127.8,12,112.9,107.2,9,264.5*[activator],-1.4,101.1,101.4,100.5,100.3,88.2,RGS-Gao=107.2*
Cc1c(N2C(=O)CSC2c2ccc([N+](=O)[O-])cc2)c(=O)n(-c2ccccc2)n1C (stereo not drawn),115.1,43,?,163.7*[activator],.,164.5,0.7,102.5,102.2,101.0,101.2,104.0,
CC1CC(C)CN(C(=O)C2CCCN(S(=O)(=O)c3cnc[nH]3)C2)C1 (stereo not drawn),98.7,9,?,100.1,.,99.8,.,.,.,.,.,.,
COc1ccc(N2CCN(C(c3cc(OC)ccc3OC)c3nnnn3CC3CCCO3)CC2)cc1 (stereo not drawn),96.7,21,99.0,99.2,15,94.0,.,.,.,.,.,.,
COc1ccc(C2=NN(C(=S)Nc3ccccc3)C(c3ccccc3)C2)cc1 (stereo not drawn),134.1,12,118.2,116.8,11,385.0*[activator],-0.4,106.5,102.3,109.0,104.8,118.1,RGS-Gao=116.8*
CCN(CC)CCNc1ccc2nnc(CCNS(=O)(=O)c3ccc(C)cc3)n2n1,14.8*,3,16.4*,20.2*,9,10.6*,-0.5,100.5,66.6*,91.5,76.6,106.3,
COC(=O)c1ccc(/C=C(\C#N)c2ccccn2)cc1,98.1,8,98.4,99.9,13,97.1,.,.,.,.,.,.,
Cc1ccc2nc(-c3ccc(NC(=O)CNC4CC4)cc3)sc2c1,90.5,101*,217.1*[activator],108.1,21,83.0,-0.2,97.7,94.6,97.1,97.2,90.9,RGS-Gao=108.1*
